PubChem BioAssay (NCATS)
Results filed as inconclusive are left out. The source made the active and inactive calls. Calls come from the whole dose curve; as a rule, active = well fitted cell-killing curve with a large enough effect; inconclusive = small, poorly fitted or top-dose-only effect, or effect the other way; inactive = no such curve, though single readings can be large or run the other way.
Potency is the fitted concentration of half-maximal effect.

Experiment: Quantitative High-Throughput drug screen in 47 multiple myeloma cell lines against the NCATS MIPE library collection: KMS28BM_JCRB cell viability assay (AID 1919874); note: nearly all actives have a fitted effect of over 35% in size
Conditions: CellTiter-Glo ATP, 48 h; series mostly up to 45.8 µM
Excerpt: PI: Beverly A. Mock Ph.D.
Laboratory of Cancer Biology and Genetics,
Center for Cancer Research, National Cancer Institute,
National Institute of Health, Bethesda, Maryland
Drug resistance and disease progression are common in multiple myeloma (MM) patients, underscoring the need for new therapeutic combinations. […] We hypothesized that effective combinations would reduce MYC expression and enhance p16 activity. […] These preclinical data identify potentially useful drug combinations for evaluation in drug-resistant MM and reveal potential mechanisms of combined drug sensitivity.
Described herein is the primary MIPE qHTS used to cherrypick compounds. Validated compounds were then further tested for potential synergistic activiy.
[1] Peat TJ, Gaikwad SM, Dubois W, Gyabaah-Kessie N, Zhang S, Gorjifard S, Phyo Z, Andres M, Hughitt VK, Simpson RM, Miller MA, Girvin AT, Taylor A, Williams D, D'Antonio N, Zhang Y, Rajagopalan A, Flietner E, Wilson K, Zhang X, Shinn P, Klumpp-Thomas C, McKnight C, Itkin Z, Chen L, Kazandijian D, Zhang J, Michalowski AM, Simmons JK, Keats J, Thomas CJ, Mock BA. Drug combinations identified by high-throughput screening promote cell cycle transition and upregulate Smad pathways in myeloma. Cancer Lett. 2023 Aug 1;568:216284. doi: 10.1016/j.canlet.2023.216284. Epub 2023 Jun 24. PMID: 37356470; PMCID: PMC10408729.
SEQUENCE No. (e.g., 1, 2, 3, etc.); […] (e.g., Cells, Incubation, Reagent, etc.); VALUE and DESCRIPTION.
1; Cells; 5 uL; white, solid bottom 1536-well Greiner assay plate.
2; Compounds; 23 nL; Kalypsis pin tool (Wako USA) equipped with a 1536-well pin head to transfer to the assay plates.
3; Incubation; 48 hours; 37C incubation.
4; Reagent;5uL; CellTiter Glo (Promega).
5; Detector; 425V; Luminescence; Viewlux PerkinElmer.
NOTES (numbers refer to Sequence numbers above)
1. The cell-based screening methods employed in this study were like those previously published. Briefly, the corresponding myeloma cell lines were screened in 1,536-well plates with 500 cells, 5-uL per well for inhibition of cell viability (assessed by measuring ATP levels with CellTiterGlo).
2. NCATS MIPE 4.0 library of approved and investigational drugs were added using the Kalypsis pin tool. Wells treated with DMSO only for 100% viability and media only for 0% viability were used as controls.
3. The assay plates were covered and incubated for 48 hours in a 37C, 5% CO2 incubator with controlled humidity.
4. After 48 hours, CellTilter-GloTM luminescent substrate mix (Promega) reagent was added to the assay plate and plates we incubated for 5 min at room temperature.
5. Signal was measured as median relative luminescence units on a ViewLux (PerkinElmer) multiplate reader.
[1] Heske CM, Davis MI, Baumgart JT, Wilson K, Gormally MV, Chen L, Zhang X, Ceribelli M, Duveau DY, Guha R, Ferrer M, Arnaldez FI, Ji J, Tran HL, Zhang Y, Mendoza A, Helman LJ, Thomas CJ. Matrix Screen Identifies Synergistic Combination of PARP Inhibitors and Nicotinamide Phosphoribosyltransferase (NAMPT) Inhibitors in Ewing Sarcoma. Clin Cancer Res. 2017 Dec 1;23(23):7301-7311. doi: 10.1158/1078-0432.CCR-17-1121. Epub 2017 Sep 12. PMID: 28899971; PMCID: PMC6636827.
With `CCCCN(CCCC)CC(O)c1cc(Cl)cc2c1-c1ccc(Cl)cc1C2=Cc1ccc(Cl)cc1` (stereo not given) the Potency was 23.5 µM (active). For `CNc1nc(Nc2ccc(C(=O)N3CCOCC3)cc2OC)ncc1Cl`, the Potency was “inactive”. With `CC1(COc2ccc3c(c2)ncn3-c2ccc3cccc(N4CCC(N)CC4)c3n2)COC1` the Potency was 0.372 µM (active). In the case of `C[C@H](c1ccc(F)cc1CCCC(=O)O)N(c1cc(F)ccc1F)S(=O)(=O)c1ccc(Cl)cc1`, the Potency was 16.6 µM (active). For `O=C(CCCN1CCN(c2ccc(F)cc2)CC1)NC1c2ccccc2CSc2ccccc21` (stereo not given), the Potency was 11.8 µM (active). For `Cc1cc(CS(=O)(=O)c2ccccc2)cc(OCc2ccc(CN3CCC[C@H]3CO)cc2)c1`, the Potency was “inactive”. With `NC(=O)c1noc([C@H](CCCC2CCCCC2)CC(=O)NO)n1` the Potency was “inactive”. In the case of `CN(C)CCOc1ccc(-c2nc(-c3ccc4c(c3)CCC4=NO)c(-c3ccncc3)[nH]2)cc1`, the Potency was 9.35 µM (active). With `C[C@H]1[C@H](O)O[C@@H]2O[C@@]3(C)CC[C@@H]4[C@H](C)CC[C@@H]1[C@@]24OO3` the Potency was 13.2 µM (active). For `CNC1CCC(N(Cc2cccc(-c3ccncc3)c2)C(=O)c2sc3ccccc3c2Cl)CC1` (stereo not given), the Potency was 18.7 µM (active). In the case of `Nc1ccn([C@@H]2O[C@H](CO)[C@@H](O)[C@H]2O)c(=O)n1`, the Potency was “inactive”. With `Cc1ccc2c(c1)C(=O)[C@]1(O)CCN(c3ccccc3)C1=N2` the Potency was 10.5 µM (active). For `CCN1CCC(n2cc(CNc3cc(Cl)c4ncc(C#N)c(Nc5ccc(F)c(Cl)c5)c4c3)nn2)CC1`, the Potency was 20.9 µM (active). In the case of `CN1c2ccccc2C(=O)N2CCc3c([nH]c4ccccc34)C21` (stereo not given), the Potency was 3.32 µM (active). In the case of `CC[C@H](NC(=O)[C@H](C)NC)C(=O)N1C[C@@H](O)C[C@H]1Cc1c(-c2[nH]c3cc(F)ccc3c2C[C@H]2C[C@H](O)CN2C(=O)[C@H](CC)NC(=O)[C@H](C)NC)[nH]c2cc(F)ccc12`, the Potency was “inactive”. In the case of `CC(C)(OCc1nn(Cc2ccccc2)c2ccccc12)C(=O)O`, the Potency was “inactive”. For `CN[C@@H](C)[C@H]1[C@H](O)C[C@@]2(C)[C@@H]3CC[C@H]4C(C)(C)[C@@H](NC)CC[C@@]45C[C@@]35CC[C@]12C`, the Potency was “inactive”. With `C[C@@H](N)c1ccc(C(=O)Nc2ccnc3[nH]ccc23)cc1` the Potency was 23.5 µM (active). In the case of `CN1C(=O)C[C@H](C(=O)N[C@@H](Cc2cnc[nH]2)C(=O)N2CCC[C@@H]2C(N)=O)NC1=O`, the Potency was 8.33 µM (active). For `CCOC(=O)c1c(CSc2ccccc2)n(C)c2cc(Br)c(O)c(CN(C)C)c12`, the Potency was 14.8 µM (active). In the case of `Cc1[nH]c(C=C2C(=O)Nc3ccc(S(=O)(=O)N(C)c4cccc(Cl)c4)cc32)c(C)c1C(=O)N1CCN(C)CC1`, the Potency was 16.6 µM (active). For `C[C@H]1COC2=C1C(=O)C(=O)c1c2ccc2c1CCCC2(C)C`, the Potency was “inactive”. In the case of `CC(=O)N1CCN(c2ccc(OCc3nn(C)c(C)c3-c3cccc4c(CCCOc5cc(C)c(Cl)c(C)c5)c(C(=O)O)n(Cc5cccnc5)c34)cc2)CC1`, the Potency was 9.35 µM (active). For `NCC1CCC(C(=O)O)CC1` (stereo not given), the Potency was “inactive”. For `O=C1C(c2c(O)[nH]c3ccccc23)=Nc2ccccc21`, the Potency was “inactive”. With `O=C(C=Cc1ccc(O)cc1)c1ccc(O)cc1O` the Potency was 14.8 µM (active). In the case of `Nc1nc(Cl)nc2c1ncn2[C@@H]1O[C@H](CO)[C@@H](O)[C@H]1F`, the Potency was 0.0235 µM (active). For `C[C@@H]1CCO[C@H]2Cn3cc(C(=O)NCc4ccc(F)cc4F)c(=O)c(O)c3C(=O)N12`, the Potency was 16.6 µM (active). For `COc1ccc2nc3cc(Cl)ccc3c(Nc3cc(CN4CCCC4)c(O)c(CN4CCCC4)c3)c2n1`, the Potency was 23.5 µM (active). For `Cc1ccc2c(=O)c3cccc(CC(=O)O)c3oc2c1C`, the Potency was “inactive”. For `CC(C)=CCCC(C)=CCCC(C)=CCCC(C)=CCCC(C)=CCCC(C)=CCCC(C)=CCCC(C)=CCCC(C)=CCO`, the Potency was “inactive”. For `O=C(Nc1ccccc1)Nc1ccc(-c2ccc(C(=O)[C@H]3CCC[C@H]3C(=O)O)cc2)cc1`, the Potency was “inactive”. With `Cn1cc(-c2ccc3nnc(Sc4ccc5ncccc5c4)n3n2)cn1` the Potency was “inactive”. For `COc1cc(Nc2nc3ccccc3nc2NS(=O)(=O)c2ccc(NC(=O)c3ccc(C)c(OC)c3)cc2)cc(OC)c1`, the Potency was “inactive”. With `CN1N=C(N)c2cn([C@@H]3O[C@H](COP(=O)(O)O)[C@@H](O)[C@@H]3O)c3ncnc1c23` the Potency was 23.5 µM (active). With `CN(C)CCN(Cc1ccc(Cl)cc1)c1ccccn1` the Potency was 14.8 µM (active). For `CC(C)(F)C[C@H](N[C@@H](c1ccc(-c2ccc(S(C)(=O)=O)cc2)cc1)C(F)(F)F)C(=O)NC1(C#N)CC1`, the Potency was “inactive”. In the case of `NC(=O)c1ccc(N(C(N)=O)c2c(F)cccc2F)nc1-c1ccc(F)cc1F`, the Potency was “inactive”. With `CO[C@H]1/C=C\O[C@@]2(C)Oc3c(C)c(O)c4c(O)c(c5c(nc6cc(C)ccn65)c4c3C2=O)NC(=O)C(C)=CC=C[C@H](C)[C@H](O)[C@@H](C)[C@@H](O)[C@@H](C)[C@H](OC(C)=O)[C@H]1C` the Potency was “inactive”. With `CCCCC(C)(C)[C@H](O)C=C[C@H]1[C@H](O)CC(=O)[C@H]1CC=CCCCC(=O)O` the Potency was “inactive”.
